Hits are enriched below; roughly 2.7% of the tested compounds scored in any of these assays.
DNA FID counter = compounds displacing fluorescent DNA intercalator, primary screen, artefact control for HCV NS3 helicase inhibitor project, biochemical, FID fluorescence; DNA fluorescent intercalator displacement; inhibition, % at 7.9 µM; 290,000 compounds, 0.17% hits; in the data active means inhibition above about 37%;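 further: 0% = vehicle and 100% = reference compound; higher means more ethidium bromide displaced from hairpin DNA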
PREPL inhibitor = PREPL enzyme inhibitors, primary screen, biochemical, fluorescence polarization; recombinant PREPL, fluorescence polarization activity-based probe; 320,000 compounds, 0.68% hits; Prolyl endopeptidase-like (Homo sapiens), Q4J6C6; inhibition, % at 5.96 µM; in the data active means inhibition above about 43%;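 further: 0% = enzyme with DMSO and 100% = wells lacking enzyme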
PP1 inh = PP1-alpha phosphatase inhibitors, primary screen, counter-screen for PP5 inhibitor project, biochemical, fluorescence, OMFP substrate, single point. 320,000 compounds, 0.9% hits. purified PP1alpha. AID 2235, 2010. Serine/threonine-protein phosphatase PP1-alpha catalytic subunit (Homo sapiens), P62136. inhibition, % at 6.7 µM;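 active means inhibition above the mean inhibition of all tested compounds plus 3 SD, computed separately for each screening campaign, cut at about 15% in these data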
TMEM16A act = TMEM16A chloride channel activators or potentiators, primary screen, cell-based, HTS. HEK293 TMEM16A/YFP-H148Q/I152L, iodide quench fluorescence; stronger effect = lower value. Anoctamin-1 (Mus musculus), Q8BHY3. 340,000 compounds, 0.3% hits. B-score at 10 µM;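 active means fluorescence-ratio B-score plate-corrected deviation score at least 3 library SD below zero, with starting fluorescence score within 5 deviations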;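 further: channel opened by trigger with iodide after compound preincubation; score built on the fluorescence ratio of max minus min over baseline; more negative score means more quench and so TMEM16A activation or potentiation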
ANO1 block = TMEM16A chloride channel inhibitors, primary screen, cell-based, HTS; HEK293 TMEM16A/YFP iodide influx fluorescence, ionomycin; 310,000 compounds, 1.2% hits; normalized B-score (activity score, 25-100; higher = stronger inhibition) at 10 µM; AID 588511, 2011; Anoctamin-1 (Mus musculus), Q8BHY3;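 active means ratio plate-corrected score three or more library SD toward inhibition, starting fluorescence score within five deviations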;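 further: score derived from kinetic fluorescence span divided by baseline fluorescence per well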
PP5 inh = PP5 phosphatase inhibitors, primary screen, biochemical, fluorescence. 320,000 compounds, 0.18% hits. purified PP5c, OMFP substrate fluorescence. Serine/threonine-protein phosphatase 5 (Homo sapiens), P53041. AID 1987, 2009. inhibition, % at 6.7 µM;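 active means inhibition above the campaign's mean inhibition across all tested compounds plus 3 SD, cut at about 9.5% in these data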;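 further: 0% = DMSO only and 100% = 100 µM cantharidin control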
Target sequence (P53041 whole entry, looked up): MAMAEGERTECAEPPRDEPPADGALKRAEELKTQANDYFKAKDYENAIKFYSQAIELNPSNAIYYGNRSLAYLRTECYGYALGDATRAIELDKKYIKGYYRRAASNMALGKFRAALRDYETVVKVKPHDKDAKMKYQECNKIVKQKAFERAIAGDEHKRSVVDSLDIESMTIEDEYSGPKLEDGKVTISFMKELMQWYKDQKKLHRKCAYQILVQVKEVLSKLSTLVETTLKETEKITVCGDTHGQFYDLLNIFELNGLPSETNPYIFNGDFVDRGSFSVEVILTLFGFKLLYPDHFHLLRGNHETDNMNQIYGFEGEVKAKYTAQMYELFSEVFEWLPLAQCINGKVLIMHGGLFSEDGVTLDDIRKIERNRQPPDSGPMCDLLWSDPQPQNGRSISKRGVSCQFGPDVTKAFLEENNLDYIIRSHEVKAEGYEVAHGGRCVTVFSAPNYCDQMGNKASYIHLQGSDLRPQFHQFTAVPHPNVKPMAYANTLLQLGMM
TMEM16A reconf = TMEM16A chloride channel inhibitors, confirmation, cell-based, re-confirmation. shares compounds with ANO1 block. HEK293 TMEM16A/YFP-H148Q, iodide quench fluorescence; ionomycin added to raise cell calcium. inhibition, % at 10 µM. 2,300 compounds, 39% hits. AID 652189, 2013;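 active means mean duplicate percent inhibition, scaled so buffer wells are 0 and the reference blocker 100, over three buffer SD above buffer mean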
TMEM16A Ca cntr = calcium mobilization in TMEM16A/YFP HEK293 cells, confirmation, counter-screen for TMEM16A inhibitor project; calcium response (% of ionomycin), % at 10 µM; AID 652231, 2013; Fluo4 calcium mobilization; shares compounds with ANO1 block; 2,300 compounds, 2% hits;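 active means duplicate-averaged calcium signal over 20% of the ionomycin maximum, relative to buffer baseline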;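 further: each well's signal is peak minus trough fluorescence divided by its pre-addition baseline; 0% = buffer wells and 100% = ionomycin wells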
Parental YFP cnt = iodide YFP quench changes in parental YFP-HEK293, counter-screen for TMEM16A inhibitor project, cell-based | shares compounds with ANO1 block | ionomycin | YFP ratio F(max-min)/F0 at 10 µM | 2,300 tested, under 10 active | AID 652233, 2013;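 active means yellow fluorescent protein signal ratio exceeding the buffer control mean by over 5 SD of those controls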;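 further: ratio is mean of duplicate wells from kinetic YFP trace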
ClC-1 inh = ClC-1 chloride channel inhibition, selectivity assay for TMEM16A inhibitor project, cell-based, voltage-dependent ClC-1 | 2,300 tested, under 10 active | shares compounds with ANO1 block | CHO ClC-1-YFP, iodide influx fluorescence quench; iodide control reads 0, buffer control 100 | ratio percent, % at 10 µM;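 active means duplicate-mean ratio percent above the mean of iodide-only control wells, which defines zero, plus 5 of their SD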;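 further: higher percent means stronger block of ClC-1 iodide influx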
Active calls of the source: *.

Results for C=CCN(C(=O)c1cccc(S(=O)(=O)N2CCN(C)CC2)c1)c1nc(-c2ccccc2)cs1 ?
DNA FID counter: 12; PREPL inhibitor: -11; PP1 inh: 2; TMEM16A act: inactive; ANO1 block: 100*; PP5 inh: 3; TMEM16A reconf: 20%*; TMEM16A Ca cntr: inactive; Parental YFP cnt: -1; ClC-1 inh: -7

Results for COc1ccc(S(=O)(=O)N2CCN(c3ccc(C)cc3C)CC2)cc1OC ?
DNA FID counter: -27; PREPL inhibitor: -21; PP1 inh: -3; TMEM16A act: inactive; ANO1 block: 25*; PP5 inh: 4; TMEM16A reconf: 26%*; TMEM16A Ca cntr: inactive; Parental YFP cnt: -0.95; ClC-1 inh: -18

What do the screens show for `CC(C)Cn1c(N)c(C(=O)COC(=O)c2cc(C3CC3)nc3ccccc23)c(=O)n(C)c1=O`?
DNA FID counter: -17; PREPL inhibitor: -5; PP1 inh: 5; ANO1 block: 25*; PP5 inh: 5; TMEM16A reconf: inactive; TMEM16A Ca cntr: inactive; Parental YFP cnt: -1.1; ClC-1 inh: -11

Results for c1ccc(Nc2nc(NCC3CCCO3)c3ccccc3n2)cc1 (stereo not drawn) ?
DNA FID counter: 22; PREPL inhibitor: 9; PP1 inh: 0; TMEM16A act: inactive; ANO1 block: 100*; PP5 inh: 2; TMEM16A reconf: inactive; TMEM16A Ca cntr: inactive; Parental YFP cnt: -1.1; ClC-1 inh: -14

What do the screens show for `CNc1cc(CSC)nc(SCc2ccc(Cl)cc2Cl)n1`?
DNA FID counter: -7; PREPL inhibitor: 5; PP1 inh: 8; TMEM16A act: inactive; ANO1 block: inactive; PP5 inh: 4

What do the screens show for `Oc1ccccc1N1CCN(C(c2ccccc2)c2ccccc2)CC1`?
DNA FID counter: -19; PREPL inhibitor: 12; PP1 inh: 0; TMEM16A act: inactive; ANO1 block: inactive; PP5 inh: 2

What do the screens show for `CC(C)n1c(SCC(=O)NC2CC2)nnc1C1CC1`?
DNA FID counter: -1; PREPL inhibitor: 1; PP1 inh: -2; TMEM16A act: inactive; ANO1 block: inactive; PP5 inh: -1

How did O=C(Oc1ccc2c(-c3ccccc3)cc(=O)oc2c1)c1cccs1 do in these assays?
DNA FID counter: -2; PREPL inhibitor: 17; PP1 inh: -1; TMEM16A act: inactive; ANO1 block: inactive; PP5 inh: 2

Results for CN(Cc1ccccc1)Cc1ccccc1C(O)c1ccccc1 (stereo not drawn) ?
TMEM16A act: inactive

Results for O=S(=O)(c1ccc2ccccc2c1)N1CCC(c2nc(-c3ccncc3)no2)CC1 ?
DNA FID counter: -4; PREPL inhibitor: -13; PP1 inh: -5; TMEM16A act: inactive; ANO1 block: 100*; PP5 inh: 2; TMEM16A reconf: 17%*; TMEM16A Ca cntr: inactive; Parental YFP cnt: -0.93; ClC-1 inh: -6

Results for COC(=O)c1cc(-c2ccc(S(=O)(=O)N3CCCC3)cc2)c(C(F)(F)F)s1 ?
DNA FID counter: -23; PREPL inhibitor: -9; PP1 inh: -3; TMEM16A act: inactive; ANO1 block: 25*; PP5 inh: 0; TMEM16A reconf: inactive; TMEM16A Ca cntr: inactive; Parental YFP cnt: -1.2; ClC-1 inh: -18

Results for O=C(CS(=O)CC(=O)N(CC(=O)NC1CCCC1)C1CCCC1)Nc1ccc(F)cc1 (stereo not drawn) ?
DNA FID counter: -16; PREPL inhibitor: 21; PP1 inh: -4; ANO1 block: 25*; PP5 inh: 2; TMEM16A reconf: inactive; TMEM16A Ca cntr: inactive; Parental YFP cnt: -1.1; ClC-1 inh: -8

What do the screens show for `CCOc1ccc(S(=O)(=O)Nc2cccc(C(=O)NCC(c3ccc(OC)cc3)N3CCOCC3)c2)cc1` (stereo not drawn)?
DNA FID counter: -11; PREPL inhibitor: 0; PP1 inh: -1; TMEM16A act: inactive; ANO1 block: inactive; PP5 inh: 2

Results for COC(=O)COc1ccc(S(=O)(=O)Nc2ccc3c(c2)OCCO3)cc1C ?
DNA FID counter: -13; PREPL inhibitor: 5; PP1 inh: -2; TMEM16A act: inactive; ANO1 block: 25*; PP5 inh: 1; TMEM16A reconf: 18%*; TMEM16A Ca cntr: inactive; Parental YFP cnt: -1; ClC-1 inh: -6

What do the screens show for `CC(C)CCN(C(=O)CNC(=O)c1ccco1)C(C(=O)NC1CCCCC1)c1ccco1` (stereo not drawn)?
DNA FID counter: -35; PREPL inhibitor: -8; PP1 inh: -1; ANO1 block: 25*; PP5 inh: 0; TMEM16A reconf: 19%*; TMEM16A Ca cntr: inactive; Parental YFP cnt: -1.1; ClC-1 inh: -6

Results for N#Cc1nc(-c2ccccc2Cl)oc1N1CCCCC1 ?
DNA FID counter: -9; PREPL inhibitor: -3; PP1 inh: 9; TMEM16A act: inactive; ANO1 block: 25*; PP5 inh: 3; TMEM16A reconf: inactive; TMEM16A Ca cntr: inactive; Parental YFP cnt: -1; ClC-1 inh: -7

Results for Nc1ncnc2c1ncn2[C@@H]1O[C@H](CO)C[C@H]1O ?
PREPL inhibitor: 19; PP1 inh: -1; TMEM16A act: inactive; ANO1 block: 100*; PP5 inh: -2; TMEM16A reconf: inactive; TMEM16A Ca cntr: inactive; Parental YFP cnt: -0.91; ClC-1 inh: -4

High-throughput results as filed in PubChem.
